The sample as a whole holds a higher share of hits than the screen did.
SF1 inhibitor: inhibitors of human SF-1, primary screen, cell-based, CHO-K1, Gal4-SF-1 LBD, luciferase luminescence. Steroidogenic factor 1 (Homo sapiens), Q13285. CHO-K1 Gal4-SF-1 LBD luciferase reporter. inhibition, % at 10 µM. actives 0.55% (n = 65,000);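 active means inhibition above the mean inhibition of all tested compounds plus 3 SD, cut at about 48% in these data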;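 further: 0% = SF-1 transfected cells with DMSO and 100% = mock-transfected cells lacking SF-1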
Target sequence (Q13285 whole entry, looked up, the tested form may be a part): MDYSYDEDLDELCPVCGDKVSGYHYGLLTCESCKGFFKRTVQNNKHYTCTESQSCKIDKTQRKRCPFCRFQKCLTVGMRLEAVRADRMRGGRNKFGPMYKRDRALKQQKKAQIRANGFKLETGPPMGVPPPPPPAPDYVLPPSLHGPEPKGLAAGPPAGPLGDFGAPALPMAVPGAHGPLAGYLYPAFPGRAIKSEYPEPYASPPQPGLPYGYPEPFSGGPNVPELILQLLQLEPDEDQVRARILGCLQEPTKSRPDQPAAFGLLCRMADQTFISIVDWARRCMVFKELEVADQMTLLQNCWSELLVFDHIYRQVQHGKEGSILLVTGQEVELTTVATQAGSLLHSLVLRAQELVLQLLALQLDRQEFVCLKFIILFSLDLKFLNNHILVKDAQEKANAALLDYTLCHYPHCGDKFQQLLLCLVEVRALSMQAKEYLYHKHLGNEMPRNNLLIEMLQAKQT
* marks the source's active call; other numbers are inactive results.

SMILES	SF1 inhibitor
O=C(CCCC(=O)N(CC(=O)NC1CCCCC1)CC1CCCO1)Nc1ccccn1 (centres undefined)	-1
CCc1c(C)nc2ncnn2c1NCCc1ccc(OC)cc1	85*
O=C(c1ccc(C23CC4CC(CC(C4)C2)C3)o1)N1CCOCC1	-14
Cc1nc2c(cc(Oc3ccc(S(=O)(=O)N4CCOCC4)cn3)c3ccsc32)s1	-53
CCCN(CCC)CCSc1nc(O)c(C(C)C)c(=O)[nH]1	-16
O=C(c1ccccc1)C(CCC(CN1CCOCC1)C(=O)c1ccccc1)CN1CCOCC1 (centres undefined)	74*
c1ccc2nc(-c3nc4ccccc4o3)ccc2c1	64*
CCOC(=O)C1=C(Cn2cnc3ccccc32)NC(=O)NC1c1cc(C)ccc1C (centres undefined)	59*
COc1ccc(N2CC(C(=O)Nc3ccc(N4CCOCC4)cc3)CC2=O)cc1 (centres undefined)	3
c1ccn2c(Cc3nnc4ccccn34)nnc2c1	-11
CCCCP(=O)(CCCC)c1ccccc1C(=O)O	-10
CCOC(=O)c1ccc(N2CC(O)=C(c3nc4ccccc4c(=O)[nH]3)C2=N)cc1	0
C=CCNc1ncnc2c1cnn2-c1ccc(Cl)cc1	-50
Nc1c(C(=O)Nc2ccc3c(c2)OCCO3)nnn1CCc1ccccc1	-92
CC(=O)c1ccc(OCC(O)CN2CCN(Cc3ccc4c(c3)OCO4)CC2)cc1 (centres undefined)	-27
Cc1ccccc1Cn1c2ccccc2c2cn[nH]c(=O)c21	8
COc1ccc(N2CCN(C(=O)c3ccc(S(=O)(=O)N4CCOCC4)cc3)CC2)cc1	-13
O=C(NCc1ccco1)Nc1ccc(Br)cc1Cl	-60
CCc1c(C#N)c(N)nc(SCC(=O)OCc2ccccc2)c1C#N	-2
Cc1nc(CSc2nnc(C)s2)cs1	5
Cc1ccc(N2C(=O)c3ccccc3C2O)nc1 (centres undefined)	56*
C=CCNC(=O)C(C#N)c1nc2ccccc2nc1N1CCN(Cc2ccccc2)CC1 (centres undefined)	-6
COC(=O)c1c(C)[nH]c(C(C)=O)c1C	-16
CCCCOc1ccccc1NC(=O)Cn1c(-c2nonc2N)nc2ccccc21	67*
c1ccc(Cn2nnnc2CN2CCCC2)cc1	-4
SMILES	SF1 inhibitor
O=S(=O)(NCCc1cn2ccccc2n1)c1cccs1	-18
O=C(C1COc2ccccc2O1)N1CCc2ccccc21 (centres undefined)	-54
CC(=O)c1ccc(N2CCN(C(=O)c3cc4c(=O)n(C)c5ccccc5c4n3C)CC2)cc1	48
CC1CCCCN1CCNC(=O)CN1C(=O)COc2ccccc21 (centres undefined)	7
C(=C\CSc1ncn[nH]1)/CSc1ncn[nH]1	4
CN1CCN(c2nc(-c3ccccc3)nc3c2oc2ccccc23)CC1	5
Cc1ccc2cc(CN(C(=O)c3ccncc3)C(C)C)c(=O)[nH]c2c1	-8
Nc1nonc1C(=O)NCCNCc1cc(Br)ccc1OCc1ccc(F)cc1	57*
COc1ccc(Cl)c(Cn2c(NCc3ccco3)nc3c2c(=O)n(C)c(=O)n3C)c1	49*
O=C1c2ccccc2NC(c2cnc3ccccc3n2)N1O (centres undefined)	-43
O=C(c1ccc(Cn2cc(Br)cn2)o1)n1cccn1	12
Cc1ccc(NC(=O)CSC2=C(C#N)C(c3ccc4c(c3)OCO4)C3=C(CCCC3=O)N2)c(C)c1 (centres undefined)	5
Cn1c(=O)c2c(nc(N3CCCCCC3)n2Cc2cccc3ccccc23)n(C)c1=O	3
Cc1cc(C)c2[nH]c(=O)c(C(c3nnnn3Cc3ccc4c(c3)OCO4)N3CCCCC3)cc2c1 (centres undefined)	12
O=C(Nc1nnc(C2CC2)o1)c1ccc(S(=O)(=O)N2CCCc3ccccc32)cc1	49*
O=C(Nc1nc2ccccc2s1)c1ccc(Cl)s1	-98
CCNc1nc2c(c(=O)n(C)c(=O)n2C)n1Cc1ccc(Cl)cc1	54*
CC(CCc1ccccc1)NC(=O)C1CCN(C(=O)c2sccc2-n2cccc2)CC1 (centres undefined)	8
O=C1CC(N2CCOCC2)C(=O)N1CCc1ccccc1 (centres undefined)	9
c1ccc(-c2noc(-c3ccc4ccccc4c3)n2)cc1	50*
CCOCC(=O)Nc1cccc(Br)c1	-10
O=C(Nc1ccc2c(c1)OCCO2)c1ccc(Br)o1	-59
CNC(=O)Nc1ccccc1NC(=O)NC	13
COC(=O)c1ccc(C(=O)OC)c(NC(=O)CSc2nnc(-c3ccccc3Cl)o2)c1	3
Cc1cccc2[nH]c(-c3ccc(NC(=O)c4ccco4)cc3)nc12	-74
SMILES	SF1 inhibitor
CC1(c2cnc(Nc3ccccc3)s2)CCC(=O)O1 (centres undefined)	-26
Cc1cccc(-c2nc(C#N)c(NC3CCCCC3)o2)c1	-50
Cc1ccc(-n2ncc3c(=O)n(CC(=O)NCc4ccco4)cnc32)cc1C	-12
O=C(c1ccc2c3c(cccc13)C(=O)N(O)C2=O)N1CCCCC1	66*
Cc1nn(-c2nc3ccccc3s2)c(C)c1Oc1ccccc1O	-58
CCOc1ccc(-n2cc(C(=O)N3CCN(C)CC3)c3cc(OC)c(OC)cc3c2=O)cc1	-3
Cn1c(=O)c2c(nc(N3CCOCC3)n2CCCNC2=NCCC2)n(C)c1=O	2
O=C(Nc1nc(-c2ccccn2)cs1)c1ccc(Cl)s1	95*
COc1ccc(CCN2C(=O)c3ccccc3C2(O)c2ncc[nH]2)cc1OC (centres undefined)	-1
Cc1ccc2c(c1)NC(=O)C(CC(=O)NCCCN1CCN(c3cc(Cl)ccc3C)CC1)O2 (centres undefined)	13
CC1(C)CC(=O)C(CC2=C(O)CC(C)(C)CC2=O)=C(O)C1	-3
COc1ccccc1-n1nnnc1SCC(=O)Nc1cc(C)on1	3
COc1ccc(Cl)c(Cn2c(NCC(C)O)nc3c2c(=O)n(C)c(=O)n3C)c1 (centres undefined)	-6
CCNC(=O)NC(=O)COC(=O)c1ccccc1SCC(=O)NC(=O)NCC	-69
COC(=O)c1cc2sc(Cl)cc2n1CC(=O)N1CCCc2ccccc21	2
CC(=O)NC1Sc2ccccc2N=C1c1ccccc1 (centres undefined)	-59
COC(=O)c1cc(OC)c(OC)cc1NC(=O)CSc1nnnn1Cc1ccccc1	-16
c1csc(CCNc2ncnc3sc4c(c23)CCC4)c1	76*
Nc1nsc2ccccc12	58*
CC(=O)C1=C(C)OC(N)=C(C#N)C1c1ccco1 (centres undefined)	-3
COc1cccc(NC(=O)COc2ccccc2C(N)=O)c1	-62
O=C(Nc1ccc(SC(F)F)cc1)c1ccc2nccnc2c1	18
COC(=O)CCCC(=O)Nc1ccc(Cl)c(Cl)c1	-11
CC(=O)N1CCc2c(sc(NC(=O)c3ccc4c(c3)OCCO4)c2C#N)C1	-77
CCCn1nc(Oc2nc(SC)nc(N(C)C)n2)ccc1=O	-8
SMILES	SF1 inhibitor
COc1ccccc1OCc1csc(NC(=O)c2ccco2)n1	-67
O=C(c1cnsn1)N1CCN(c2ccccn2)CC1	-4
Cc1ccc(N2C(=O)Nc3ccc(Br)cc3C2(O)C(=O)NCCCN(C)C)cc1C (centres undefined)	8
OCCOCCNc1ncnc2c1cnn2-c1ccc(Cl)cc1	-64
CCCCOc1ncnc2c1[nH]c1ccc(F)cc12	50*
COCCCNc1oc(-c2ccccc2F)nc1C#N	-57
CN(C)CCOC(=O)C1(c2ccccc2)CCOCC1	-24
Cc1c(N=C2SCC(=O)N2c2c(C)n(C)n(-c3ccccc3)c2=O)c(=O)n(-c2ccccc2)n1C	-21
Cc1ccc(OCC(=O)Nc2ccc(N3CCOCC3)cc2)cc1	-2
CC(=O)CC1(O)C(=O)N(CN2CCN(c3ccccc3)CC2)c2ccccc21 (centres undefined)	0
Cc1cc(C)n(-c2ccc3cccc(NS(C)(=O)=O)c3n2)n1	79*

Compound activity deposited in PubChem by The Scripps Research Institute Molecular Screening Center.
